Results: article PMC7862700, “An all-to-all approach to the identification of sequence-specific readers for epigenetic DNA modifications on cytosine”

Legend:
Assay in all cases: DAPPL (digital affinity profiling via proximity ligation, sequencing); 10 mM Tris-HCl pH 7.5, 50 mM NaCl, 1 mM DTT, 4% glycerol, room temperature, 30 min; GST-TFs on glutathione beads, 16-mer random dsDNA library, 0.1% formaldehyde crosslink after washing; high values mean tight binding
FEV = target: T1, FEV (Homo sapiens, UniProt Q99581 1-238); conditions: protein: recombinant; tags: N-terminal GST; dsDNA, one strand shown
T1 sequence: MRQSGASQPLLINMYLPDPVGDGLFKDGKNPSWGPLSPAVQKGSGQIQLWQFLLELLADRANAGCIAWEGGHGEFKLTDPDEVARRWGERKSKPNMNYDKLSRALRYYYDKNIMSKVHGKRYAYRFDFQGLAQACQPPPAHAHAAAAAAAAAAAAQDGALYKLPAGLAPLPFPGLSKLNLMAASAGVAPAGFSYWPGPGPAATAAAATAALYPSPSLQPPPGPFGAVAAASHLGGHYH
Procedure, shortened: (§1)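 A tag-only sample was pooled with DNA-barcoded human transcription factors that had been expressed in yeast as GST fusions and captured on glutathione beads. The pools were incubated for 30 min at room temperature with 200 nmole of a random double-stranded 16-mer DNA library in Tris/NaCl/DTT/glycerol buffer, then washed, crosslinked with 0.1% formaldehyde, proximity-ligated (BsaI/T4 ligase, 1 h, 37 °C), PCR-amplified and sequenced on an Illumina NextSeq500. Binding signal is each hexamer's read frequency for a factor divided by its frequency for the tag-only sample.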

ETV5 = ETV5 (Homo sapiens, UniProt P41161 1-510); conditions: protein: recombinant; tags: N-terminal GST; dsDNA, one strand shown
Procedure, shortened: as §1

HSF1 = HSF1 (Homo sapiens, UniProt Q00613 1-529); conditions: protein: recombinant; tags: N-terminal GST; chain copies: 3; dsDNA, one strand shown
Procedure, shortened: as §1

SPIC = target: T2, SPIC (Homo sapiens, UniProt Q8N5J4 1-248); conditions: protein: recombinant; tags: N-terminal GST; dsDNA, one strand shown
T2 sequence: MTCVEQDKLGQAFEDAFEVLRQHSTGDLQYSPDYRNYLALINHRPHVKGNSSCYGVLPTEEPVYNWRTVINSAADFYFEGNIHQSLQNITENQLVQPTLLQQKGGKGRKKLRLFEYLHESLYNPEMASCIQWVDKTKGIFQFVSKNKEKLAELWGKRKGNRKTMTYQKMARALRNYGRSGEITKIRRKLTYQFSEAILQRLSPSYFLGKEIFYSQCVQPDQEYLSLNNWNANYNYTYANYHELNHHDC
Procedure, shortened: as §1

ELF4 = ELF4 (Homo sapiens, UniProt Q99607 1-663); conditions: protein: recombinant; tags: N-terminal GST; dsDNA, one strand shown
Procedure, shortened: as §1

ELK4 = target: T3, ELK4 (Homo sapiens, UniProt P28324-2 1-405); conditions: protein: recombinant; tags: N-terminal GST; dsDNA, one strand shown
T3 sequence: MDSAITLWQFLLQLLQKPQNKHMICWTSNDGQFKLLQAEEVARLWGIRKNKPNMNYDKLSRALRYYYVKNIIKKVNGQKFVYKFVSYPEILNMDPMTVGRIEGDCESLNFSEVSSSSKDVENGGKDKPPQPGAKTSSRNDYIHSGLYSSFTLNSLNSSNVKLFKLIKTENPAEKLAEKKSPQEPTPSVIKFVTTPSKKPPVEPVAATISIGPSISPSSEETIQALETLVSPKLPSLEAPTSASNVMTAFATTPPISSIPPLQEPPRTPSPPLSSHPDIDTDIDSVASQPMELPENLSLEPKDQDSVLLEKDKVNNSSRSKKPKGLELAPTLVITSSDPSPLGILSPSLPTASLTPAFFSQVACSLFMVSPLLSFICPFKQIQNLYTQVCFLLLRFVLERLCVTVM
Procedure, shortened: as §1

ETV2 = target: T4, ETV2 (Homo sapiens, UniProt O00321 1-342); conditions: protein: recombinant; tags: N-terminal GST; dsDNA, one strand shown
T4 sequence: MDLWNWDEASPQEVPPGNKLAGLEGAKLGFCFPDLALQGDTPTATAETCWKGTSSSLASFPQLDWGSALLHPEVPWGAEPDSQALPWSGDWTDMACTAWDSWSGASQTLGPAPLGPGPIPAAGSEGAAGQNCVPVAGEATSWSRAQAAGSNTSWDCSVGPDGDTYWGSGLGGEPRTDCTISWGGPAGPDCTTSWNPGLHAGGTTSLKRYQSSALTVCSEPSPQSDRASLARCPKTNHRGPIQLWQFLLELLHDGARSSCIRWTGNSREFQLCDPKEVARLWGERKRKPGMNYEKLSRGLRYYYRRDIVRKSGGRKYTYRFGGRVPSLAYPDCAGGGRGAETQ
Procedure, shortened: as §1

ELF3 = target: T5, ELF3 (Homo sapiens, UniProt P78545 1-371); conditions: protein: recombinant; tags: N-terminal GST; dsDNA, one strand shown
T5 sequence: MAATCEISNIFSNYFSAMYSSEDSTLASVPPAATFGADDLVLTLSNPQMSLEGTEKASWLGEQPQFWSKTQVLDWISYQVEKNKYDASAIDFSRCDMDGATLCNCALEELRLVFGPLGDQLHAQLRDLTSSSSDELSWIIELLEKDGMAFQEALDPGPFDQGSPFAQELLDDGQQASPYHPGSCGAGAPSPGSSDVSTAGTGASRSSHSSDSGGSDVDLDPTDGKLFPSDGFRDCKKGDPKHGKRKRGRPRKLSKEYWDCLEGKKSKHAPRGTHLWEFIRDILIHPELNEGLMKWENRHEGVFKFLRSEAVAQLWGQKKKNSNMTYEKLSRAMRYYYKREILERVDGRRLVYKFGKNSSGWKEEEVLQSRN
Procedure, shortened: as §1

CRX = CRX (Homo sapiens, UniProt O43186 1-299); conditions: protein: recombinant; tags: N-terminal GST; dsDNA, one strand shown
Procedure, shortened: as §1

ETV1 = ETV1 (Homo sapiens, UniProt P50549 1-477); conditions: protein: recombinant; tags: N-terminal GST; dsDNA, one strand shown
Procedure, shortened: as §1

ERF = target: T6, ERF (Homo sapiens, UniProt P50548 1-548); conditions: protein: recombinant; tags: N-terminal GST; dsDNA, one strand shown
T6 sequence: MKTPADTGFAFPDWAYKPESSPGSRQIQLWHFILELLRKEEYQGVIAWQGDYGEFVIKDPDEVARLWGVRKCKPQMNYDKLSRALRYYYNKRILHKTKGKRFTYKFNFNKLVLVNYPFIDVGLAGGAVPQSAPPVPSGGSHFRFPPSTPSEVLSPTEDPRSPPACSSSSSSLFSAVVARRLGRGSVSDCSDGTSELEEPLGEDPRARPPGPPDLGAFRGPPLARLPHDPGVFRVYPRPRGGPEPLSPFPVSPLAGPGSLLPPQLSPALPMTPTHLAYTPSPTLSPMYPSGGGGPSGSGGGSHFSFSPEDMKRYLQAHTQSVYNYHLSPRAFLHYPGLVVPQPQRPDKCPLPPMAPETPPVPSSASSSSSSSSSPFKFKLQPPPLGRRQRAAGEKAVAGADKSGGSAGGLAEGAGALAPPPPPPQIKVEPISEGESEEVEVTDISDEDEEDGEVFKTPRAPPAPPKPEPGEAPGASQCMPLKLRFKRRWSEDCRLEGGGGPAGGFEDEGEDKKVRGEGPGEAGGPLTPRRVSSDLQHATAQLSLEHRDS
Procedure, shortened: as §1

ETV3L = target: T7, ETV3L (Homo sapiens, UniProt Q6ZN32 1-361); conditions: protein: recombinant; tags: N-terminal GST; dsDNA, one strand shown
T7 sequence: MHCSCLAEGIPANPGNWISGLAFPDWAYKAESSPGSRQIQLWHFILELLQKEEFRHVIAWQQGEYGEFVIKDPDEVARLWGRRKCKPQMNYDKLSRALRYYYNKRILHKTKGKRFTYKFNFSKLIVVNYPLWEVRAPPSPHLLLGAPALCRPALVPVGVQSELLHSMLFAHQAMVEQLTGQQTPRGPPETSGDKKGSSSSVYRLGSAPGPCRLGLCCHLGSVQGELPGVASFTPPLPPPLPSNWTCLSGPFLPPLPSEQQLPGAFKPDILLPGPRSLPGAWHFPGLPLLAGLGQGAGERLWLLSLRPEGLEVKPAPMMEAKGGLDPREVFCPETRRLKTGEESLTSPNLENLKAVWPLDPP
Procedure, shortened: as §1

ETS2 = target: T8, ETS2 (Homo sapiens, UniProt P15036 1-469); conditions: protein: recombinant; tags: N-terminal GST; dsDNA, one strand shown
T8 sequence: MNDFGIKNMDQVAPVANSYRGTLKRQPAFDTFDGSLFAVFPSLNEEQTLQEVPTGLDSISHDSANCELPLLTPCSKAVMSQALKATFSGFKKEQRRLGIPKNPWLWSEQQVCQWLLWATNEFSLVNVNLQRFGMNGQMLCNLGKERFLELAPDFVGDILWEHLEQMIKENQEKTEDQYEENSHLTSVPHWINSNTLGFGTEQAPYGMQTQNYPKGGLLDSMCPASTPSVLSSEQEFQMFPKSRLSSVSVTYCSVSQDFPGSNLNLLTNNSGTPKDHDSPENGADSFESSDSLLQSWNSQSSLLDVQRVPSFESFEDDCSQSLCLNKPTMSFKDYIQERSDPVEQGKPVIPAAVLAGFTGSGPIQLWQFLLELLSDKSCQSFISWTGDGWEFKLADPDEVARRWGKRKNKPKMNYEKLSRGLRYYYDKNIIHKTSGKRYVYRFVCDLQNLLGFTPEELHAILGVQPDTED
Procedure, shortened: as §1

SPDEF = target: T9, SPDEF (Homo sapiens, UniProt O95238 1-335); conditions: protein: recombinant; tags: N-terminal GST; dsDNA, one strand shown
T9 sequence: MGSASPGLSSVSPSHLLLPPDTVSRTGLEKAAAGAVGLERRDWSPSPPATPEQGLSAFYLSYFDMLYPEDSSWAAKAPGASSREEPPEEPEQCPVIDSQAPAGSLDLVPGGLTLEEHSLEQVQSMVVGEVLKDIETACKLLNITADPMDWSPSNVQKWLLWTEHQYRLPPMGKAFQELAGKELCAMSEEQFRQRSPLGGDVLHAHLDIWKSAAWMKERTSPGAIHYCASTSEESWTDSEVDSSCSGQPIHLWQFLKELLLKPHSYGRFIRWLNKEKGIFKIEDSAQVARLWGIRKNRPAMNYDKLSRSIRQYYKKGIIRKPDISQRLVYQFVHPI
Procedure, shortened: as §1

ETV7 = target: T10, ETV7 (Homo sapiens, UniProt Q9Y603 1-341); conditions: protein: recombinant; tags: N-terminal GST; dsDNA, one strand shown
T10 sequence: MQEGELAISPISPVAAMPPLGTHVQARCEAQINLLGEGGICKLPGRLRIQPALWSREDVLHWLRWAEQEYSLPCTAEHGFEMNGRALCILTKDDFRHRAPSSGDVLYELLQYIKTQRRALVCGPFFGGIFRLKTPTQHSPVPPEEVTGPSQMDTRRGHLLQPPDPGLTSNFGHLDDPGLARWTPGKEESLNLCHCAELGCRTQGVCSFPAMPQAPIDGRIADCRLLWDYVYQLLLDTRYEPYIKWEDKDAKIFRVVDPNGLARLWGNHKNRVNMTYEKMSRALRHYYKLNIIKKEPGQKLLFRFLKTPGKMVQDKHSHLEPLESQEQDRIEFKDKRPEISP
Procedure, shortened: as §1

ELF5 = target: T11, ELF5 (Homo sapiens, UniProt Q9UKW6-2 1-255); conditions: protein: recombinant; tags: N-terminal GST; dsDNA, one strand shown
T11 sequence: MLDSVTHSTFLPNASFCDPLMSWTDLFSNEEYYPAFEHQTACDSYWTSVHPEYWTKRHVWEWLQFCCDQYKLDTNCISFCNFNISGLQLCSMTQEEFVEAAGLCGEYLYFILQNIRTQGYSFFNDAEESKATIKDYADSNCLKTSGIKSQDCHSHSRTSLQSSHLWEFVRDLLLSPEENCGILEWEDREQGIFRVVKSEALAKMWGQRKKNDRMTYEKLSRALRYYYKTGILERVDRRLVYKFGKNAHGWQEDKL
Procedure, shortened: as §1

ETV3 = target: T12, ETV3 (Homo sapiens, UniProt P41162-2 1-143); conditions: protein: recombinant; tags: N-terminal GST; dsDNA, one strand shown
T12 sequence: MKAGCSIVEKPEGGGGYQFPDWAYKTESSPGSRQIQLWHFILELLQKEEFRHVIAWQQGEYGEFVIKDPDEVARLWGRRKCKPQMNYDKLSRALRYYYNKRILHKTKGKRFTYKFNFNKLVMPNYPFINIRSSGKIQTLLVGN
Procedure, shortened: as §1

ETV6 = ETV6 (Homo sapiens, UniProt P41212 1-452); conditions: protein: recombinant; tags: N-terminal GST; dsDNA, one strand shown
Procedure, shortened: as §1

Chain of ETV6 (P41212 whole entry): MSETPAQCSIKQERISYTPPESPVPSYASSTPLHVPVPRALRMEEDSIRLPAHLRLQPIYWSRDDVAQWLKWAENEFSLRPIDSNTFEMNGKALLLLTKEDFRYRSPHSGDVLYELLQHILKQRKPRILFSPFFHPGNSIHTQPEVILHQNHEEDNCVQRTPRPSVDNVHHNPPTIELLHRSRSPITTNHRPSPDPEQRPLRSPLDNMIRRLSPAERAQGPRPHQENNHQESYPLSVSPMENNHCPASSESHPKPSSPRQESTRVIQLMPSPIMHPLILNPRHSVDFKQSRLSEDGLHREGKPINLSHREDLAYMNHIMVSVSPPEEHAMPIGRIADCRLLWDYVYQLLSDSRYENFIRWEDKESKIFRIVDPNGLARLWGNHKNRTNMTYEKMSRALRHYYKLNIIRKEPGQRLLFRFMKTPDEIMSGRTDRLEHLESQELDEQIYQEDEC
Chain of ETV1 (P50549 whole entry): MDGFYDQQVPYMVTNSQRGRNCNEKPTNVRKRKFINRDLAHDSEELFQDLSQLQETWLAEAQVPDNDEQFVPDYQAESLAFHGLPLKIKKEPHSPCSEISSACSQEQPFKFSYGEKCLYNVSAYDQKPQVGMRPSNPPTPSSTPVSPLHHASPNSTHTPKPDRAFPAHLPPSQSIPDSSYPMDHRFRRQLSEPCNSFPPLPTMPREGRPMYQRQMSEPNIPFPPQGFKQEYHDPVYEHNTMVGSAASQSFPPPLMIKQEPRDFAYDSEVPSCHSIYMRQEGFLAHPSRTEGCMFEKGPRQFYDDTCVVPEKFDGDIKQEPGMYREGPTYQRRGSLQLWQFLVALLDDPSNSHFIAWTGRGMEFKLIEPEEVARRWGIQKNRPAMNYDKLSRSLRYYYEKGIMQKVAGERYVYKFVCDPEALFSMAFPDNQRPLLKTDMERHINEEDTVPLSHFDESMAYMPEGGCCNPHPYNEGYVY
Chain of HSF1 (Q00613 whole entry): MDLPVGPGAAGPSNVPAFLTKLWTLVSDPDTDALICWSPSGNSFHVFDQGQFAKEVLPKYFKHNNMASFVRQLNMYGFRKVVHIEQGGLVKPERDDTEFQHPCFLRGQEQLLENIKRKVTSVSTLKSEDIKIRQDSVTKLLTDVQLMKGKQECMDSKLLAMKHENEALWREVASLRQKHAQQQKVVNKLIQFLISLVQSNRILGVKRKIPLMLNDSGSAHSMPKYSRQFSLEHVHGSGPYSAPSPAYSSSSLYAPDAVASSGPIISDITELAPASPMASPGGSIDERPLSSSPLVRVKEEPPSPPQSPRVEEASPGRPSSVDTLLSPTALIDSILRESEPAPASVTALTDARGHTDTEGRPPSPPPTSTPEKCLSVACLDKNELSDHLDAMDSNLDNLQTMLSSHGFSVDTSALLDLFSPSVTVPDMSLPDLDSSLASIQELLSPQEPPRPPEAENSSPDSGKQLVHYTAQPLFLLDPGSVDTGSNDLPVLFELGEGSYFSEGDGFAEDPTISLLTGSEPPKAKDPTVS
Chain of ELF4 (Q99607 whole entry): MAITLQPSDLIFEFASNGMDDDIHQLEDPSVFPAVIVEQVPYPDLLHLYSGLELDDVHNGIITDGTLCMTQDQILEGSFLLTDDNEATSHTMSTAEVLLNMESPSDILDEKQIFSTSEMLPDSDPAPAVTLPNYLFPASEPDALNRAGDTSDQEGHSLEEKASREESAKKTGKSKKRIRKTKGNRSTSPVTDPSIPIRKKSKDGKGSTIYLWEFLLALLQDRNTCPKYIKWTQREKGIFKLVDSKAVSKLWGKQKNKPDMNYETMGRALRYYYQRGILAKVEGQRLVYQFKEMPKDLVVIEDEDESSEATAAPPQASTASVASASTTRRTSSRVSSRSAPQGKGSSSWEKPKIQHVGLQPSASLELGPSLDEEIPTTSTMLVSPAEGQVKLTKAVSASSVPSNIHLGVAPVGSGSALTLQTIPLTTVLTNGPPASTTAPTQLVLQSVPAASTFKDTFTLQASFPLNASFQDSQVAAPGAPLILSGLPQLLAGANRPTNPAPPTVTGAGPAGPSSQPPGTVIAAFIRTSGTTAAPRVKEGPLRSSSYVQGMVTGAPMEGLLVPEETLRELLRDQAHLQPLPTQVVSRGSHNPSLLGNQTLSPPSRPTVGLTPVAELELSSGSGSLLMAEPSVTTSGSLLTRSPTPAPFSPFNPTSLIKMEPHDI
Chain of CRX (O43186 whole entry): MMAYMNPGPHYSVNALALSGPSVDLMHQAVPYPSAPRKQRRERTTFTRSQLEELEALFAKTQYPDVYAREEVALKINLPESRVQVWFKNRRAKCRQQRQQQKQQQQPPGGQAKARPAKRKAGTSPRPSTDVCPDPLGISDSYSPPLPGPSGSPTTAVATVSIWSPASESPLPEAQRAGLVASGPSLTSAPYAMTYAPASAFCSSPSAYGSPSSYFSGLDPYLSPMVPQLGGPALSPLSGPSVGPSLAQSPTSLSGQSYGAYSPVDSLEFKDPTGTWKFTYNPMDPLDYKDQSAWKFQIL
Chain of ETV5 (P41161 whole entry): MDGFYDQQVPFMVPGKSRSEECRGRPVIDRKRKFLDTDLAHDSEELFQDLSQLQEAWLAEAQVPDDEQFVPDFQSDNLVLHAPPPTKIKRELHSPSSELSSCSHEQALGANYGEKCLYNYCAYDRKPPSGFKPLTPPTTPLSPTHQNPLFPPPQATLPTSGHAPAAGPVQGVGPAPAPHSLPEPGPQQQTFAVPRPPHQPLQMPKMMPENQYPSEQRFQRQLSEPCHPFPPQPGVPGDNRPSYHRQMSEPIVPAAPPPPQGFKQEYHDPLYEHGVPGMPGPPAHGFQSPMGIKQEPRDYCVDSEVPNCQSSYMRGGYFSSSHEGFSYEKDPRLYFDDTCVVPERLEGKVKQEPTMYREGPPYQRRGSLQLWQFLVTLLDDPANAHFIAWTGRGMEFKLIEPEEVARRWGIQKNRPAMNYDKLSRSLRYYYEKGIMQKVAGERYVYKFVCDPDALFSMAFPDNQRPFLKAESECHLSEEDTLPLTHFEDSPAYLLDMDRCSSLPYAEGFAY

Question: Which results are given for TGTTAC?
Answer: binding signal (FEV): 1.4 fold enrichment (6-mer frequency, TF over GST control); binding signal (ETV5): 1.47 fold enrichment (6-mer frequency, TF over GST control); binding signal (HSF1): 1.12 fold enrichment (6-mer frequency, TF over GST control); binding signal (SPIC): 1.42 fold enrichment (6-mer frequency, TF over GST control); binding signal (ELF4): 1.47 fold enrichment (6-mer frequency, TF over GST control); binding signal (ELK4): 1.51 fold enrichment (6-mer frequency, TF over GST control); binding signal (ETV2): 1.58 fold enrichment (6-mer frequency, TF over GST control); binding signal (ELF3): 1.39 fold enrichment (6-mer frequency, TF over GST control); binding signal (CRX): 1.19 fold enrichment (6-mer frequency, TF over GST control); binding signal (ETV1): 1.4 fold enrichment (6-mer frequency, TF over GST control); binding signal (ERF): 1.3 fold enrichment (6-mer frequency, TF over GST control); binding signal (ETV3L): 1.41 fold enrichment (6-mer frequency, TF over GST control); binding signal (ETS2): 1.39 fold enrichment (6-mer frequency, TF over GST control); binding signal (SPDEF): 1.54 fold enrichment (6-mer frequency, TF over GST control); binding signal (ETV7): 1.42 fold enrichment (6-mer frequency, TF over GST control); binding signal (ELF5): 1.43 fold enrichment (6-mer frequency, TF over GST control); binding signal (ETV3): 1.44 fold enrichment (6-mer frequency, TF over GST control); binding signal (ETV6): 1.31 fold enrichment (6-mer frequency, TF over GST control)
